Structures are written as SMILES. About 4,300 (8.3%) of roughly 52,000 compounds were called active. Rule as the data show it: active = survival mostly below about 52% (no sharp cut-off); inactive = mostly above about 56%. For the sample, actives were picked, then their nearest neighbours and some compounds at random.

These results are taken from PubChem BioAssay AID463173 (ICCB-Longwood Screening Facility, Harvard Medical School, 2010).

In the assay the test system is DeltatarO mutant. The assay is described as follows: S. aureus survival, RN4220 and DeltatarO strains – OD600, teichoic acid synthesis inhibitors, primary screen (AID 463173). The conditions noted are these: S. aureus RN4220 wild type/DeltatarO growth, OD600, 18 h, stronger effect = lower value, screened at 18.75 µg/mL (by protocol).
In the case of `COc1ccc(NC(=O)c2cnn(-c3ccc(F)cc3F)c2C2CCN(C(=O)OC(C)(C)C)CC2)cc1Cl`, the survival was 72% (inactive).
As for `CCOC(=O)CN(Cc1ccccc1)C(C(=O)NC1CCCCC1)c1ccc(OC)cc1` (centres undefined), the survival was 20% (active).
As to `CC(C)Cn1c(-c2ccccc2Cl)nc2ccccc21`, the survival was -2% (active).
With `O=c1c2cc3c(cc2n(Cc2cccc(Cl)c2)c(=O)n1Cc1nc(-c2ccccc2)no1)OCO3`, the survival was 61% (inactive).
As for `CCN(CC)S(=O)(=O)c1ccc2c(c1)N(CC(=O)NCCc1ccccc1)C(=O)CO2`, the survival was 76% (inactive).
`COc1ccc(-c2csc(NC(=O)C(C)C)n2)cc1`: the survival was 84% (inactive).
With `CC(=O)N1c2ccc(S(=O)(=O)N3CCN(c4cc(Cl)ccc4C)CC3)cc2CC1C` (centres undefined), the survival was 87% (inactive).
For `CCOc1ccccc1N1CC(c2nc3ccccc3n2CCCCOc2cc(C)ccc2C)CC1=O` (centres undefined), the survival was 47% (active).
With `Cc1ccc(CNC(=O)c2cc(=O)c3cc(C)cc(C)c3o2)cc1` the figure was 102% (inactive); with `COc1ccccc1CNC(=O)c1ccc(Cn2c(SCc3ccccc3)nc3cccnc32)cc1`, 37% (active).
The figure for `CCN(CC)C(=O)CSc1nc(-c2ccccc2)cc(-c2ccc(OC)cc2)c1C#N` is 45% (active); for `CC(=O)N1Cc2ccccc2C(C)CC12CCCC2` (centres undefined) it is 119% (inactive).
Turning to `O=C(N/N=C1/CSC(=O)N1Cc1cccs1)c1cccs1`, the survival is 75% (inactive).
Regarding `CCCSc1ncc(Cl)c(C(=O)Nc2ccc(S(=O)(=O)Nc3ncccn3)cc2)n1`, the survival is 67% (inactive).
On to `O=C(c1ccco1)N1CCN(c2ncnc3sc4c(c23)CCC4)CC1`, for which the survival is 36% (active).
Take `Cc1ccc(C)c(OCCSc2nc3ccccc3n2CC(=O)N2CCOCC2)c1`: the survival was 55% (inactive).
In the case of `Brc1cccc(-c2nnn3c2nc(NC2CCCCC2)c2ccccc23)c1`, the survival was 64% (inactive).
Consider `Cc1ccc(NC(=O)Cn2nc3c(cc2=O)CCCC3)cc1Cl`, for which the survival was 93% (inactive).
Consider `CCc1ccc2[nH]cc(S(=O)(=O)c3ccc(C(C)C)cc3)c(=O)c2c1`, for which the survival is 62% (inactive).
The figure for `CCCCCOc1ccccc1CN1C(=O)C(=O)c2cc(C)ccc21` is 151% (inactive); for `CCC1(c2ccccc2)NC(=O)NC1=O` (centres undefined) it is 98% (inactive).
For the compound `COc1cc(NC(=O)CSc2nc(-c3cccs3)cc(C(F)(F)F)n2)cc(OC)c1OC`, the survival is 49% (inactive).
For the compound `O=C(NCCc1csc2nc(-c3cccc(F)c3)nn12)c1ccc(Br)o1`, the survival is 76% (inactive).
On to `COC(=O)c1cnc(N2CCN(c3ccc(F)cc3)CC2)c2ccccc12`, for which the survival was 80% (inactive).
